Compound activity deposited in PubChem BioAssay by National Center for Advancing Translational Sciences (NCATS).
Epigenetic reg: regulators of epigenetic silencing causing reporter derepression in mouse cells | Potency, µM (highest dose often 53.9 µM), for inactives: top-dose GFP activation, actives largely listed as activators | murine LDR cells, GFP reporter derepression, 30 h | 280,000 tested, 0.2% active; note: potency is the fitted concentration of half-maximal effect; % of control where 0% means no effect; nearly all actives have a fitted effect of over 60% in size
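In this reporter-derepression format, murine cells bearing a silenced integrated CMV-GFP locus incubate with test compound (30 h, 37 C), then are washed and imaged; fluorescent objects of 20–120 um count as induced cells.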
Mm-Cpn inhibitor: blocks the Methanococcus maripaludis chaperonin Mm-Cpn. 330,000 tested, 0.031% active. AID 504842. Potency, µM (highest dose often 76.9 µM), inactives show at the top dose activity, negative = inhibition, most hits filed as inhibitors. purified Mm-Cpn ATPase, ADP Transcreener TR-FRET; note: potency is the fitted concentration of half-maximal effect; % is set by controls: 0 for no effect and ±100 for the full control effect; nearly all actives have a fitted effect of over 80% in size
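Quantitative HTS used 25 nM Mm-CPN and 10 uM ATP in magnesium/KCl Tris buffer, pH 7.4, with 1 mM DTT. Hydrolysis ran 30 min at 37°C; ADP was read by HTRF.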
Akt phos inh: blocks phosphorylation of Akt; activity change, % for hits at 50 µM; Neuro2A IGF-stimulated pAkt S473 HTRF, 20 min; hits give low values; 360,000 tested, 0.32% active; in the data active = activity change below about -80%; inconclusive = mostly about -51% to -80%; note: % is set by controls: 0 for no effect and ±100 for the full control effect
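Neuro2A cells in DMEM with 0.5% FBS, overnight at 37 deg C, given compound at single 50 µM final, then IGF (6 nM final) for 20 min at 37 deg C. Lysed; phospho-Akt Ser473 by HTRF after 24 h, 665/615 ratio.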
MBNL1-CUG inh: inhibitors of human MBNL1 binding to CUG repeat RNA; TR-FRET MBNL1-His/biotin-(CUG)12 binding, 665/545 ratio; Potency, µM (top dose mostly 57.5 µM), for inactives: at the highest dose activity change, negative = inhibition, actives largely listed as inhibitors; 280,000 tested, 0.036% active; active = well fitted inhibition curve with a large enough effect in the signal ratio, with a control signal flat, not every such curve was filed as active; inconclusive = small, poorly fitted or top-dose-only effect, or effect the other way, or a change in a side signal; inactive = no such curve, though single readings can be large or run the other way; the % refers to the signal ratio; note: potency is the fitted concentration of half-maximal effect; % is set by controls: 0 for no effect and ±100 for the full control effect
Target sequence (Q9NR56 whole entry, looked up): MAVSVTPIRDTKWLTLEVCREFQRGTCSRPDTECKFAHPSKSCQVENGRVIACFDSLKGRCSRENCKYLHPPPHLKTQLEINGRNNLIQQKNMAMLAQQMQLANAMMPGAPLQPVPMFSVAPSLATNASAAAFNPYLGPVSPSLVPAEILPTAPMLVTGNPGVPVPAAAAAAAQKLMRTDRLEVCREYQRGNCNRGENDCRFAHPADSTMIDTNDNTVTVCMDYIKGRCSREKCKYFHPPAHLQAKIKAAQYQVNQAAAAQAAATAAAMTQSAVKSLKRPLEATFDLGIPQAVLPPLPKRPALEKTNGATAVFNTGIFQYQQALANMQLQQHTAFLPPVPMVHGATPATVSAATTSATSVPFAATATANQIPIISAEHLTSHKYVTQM
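Inhibition of protein-RNA binding appears as loss of TR-FRET between terbium anti-His antibody on MBNL1-His and streptavidin-XL665 on biotin-(CUG)12. Activity is normalized to buffer-only and uninhibited-complex controls.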
uPA generation: cell surface uPA generation inhibition | cell surface uPA generation assay, qHTS | Potency, µM (top dose mostly 38.3 µM), for the others: at the top dose activity change, negative = inhibition, most hits filed as inhibitors | 330,000 tested, 0.31% active; active = well fitted inhibition curve with a large enough effect; inconclusive = small, poorly fitted or top-dose-only effect; inactive = no such curve, though single readings can be large or run the other way; tested in mouse RAW 264.7 cells; note: potency is the fitted concentration of half-maximal effect; % is set by controls: 0 for no effect and ±100 for the full control effect; nearly all actives have a fitted effect of over 55% in size
CCT modulator: changes cytosolic chaperonin activity | purified chaperonin ATPase assay, HTRF ADP detection, 30 min | activity change, % (test concentration not listed), hits read low | 360,000 tested, 0.3% active; in the data active = activity change below about -30%; note: % is set by controls: 0 for no effect and ±100 for the full control effect
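TRiC at 40 or 20 nM final (batch-dependent) in 30 mM Tris pH 7.4, 100 mM KCl, 5 mM MgCl2, 1 mM DTT, with compound at single 76 uM and 10 uM ATP, 30 min at 37 deg C. ADP detected by HTRF Transcreener, 665/615 ratio.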
* hit, by the source's call; i = inactive; ? = inconclusive; · = no result given; [ ] = another dose, or the depositor's remark. Shown are actives, neighbours in structure and some others; about 0.97% of the full set was active somewhere. Unless noted, calls come from the whole dose curve; as a rule, active = well fitted curve in the direction sought with a large enough effect; inconclusive = small, poorly fitted or top-dose-only effect, or another doubt; inactive = no such curve, though single readings can be large; an effect the other way counts as inactive or inconclusive.

SMILES	Epigenetic reg	Mm-Cpn inhibitor	Akt phos inh	MBNL1-CUG inh	uPA generation	CCT modulator
Cc1ccc(NC(=O)c2ccc(NCCc3ccccc3)c([N+](=O)[O-])c2)cc1F	13µM*	2%	i	16%	-5%	-6
Cc1ccc(N(Cc2cc3ccccc3[nH]c2=O)C(=O)c2ccco2)c(C)c1	-1%	1%	-112%*	-2%	-5%	0
Cc1cc(C)cc(Oc2nc3c(C)cccn3c(=O)c2/C=C(\C#N)c2nc3ccccc3[nH]2)c1	7.1µM*	·	·	·	·	·
CCOC(=O)N1CCN(C(=O)CNC(=O)c2ccc(Br)o2)CC1	·	-2%	i	-6%	-2%	-53*
COCCCNCCCCOc1ccc(Br)cc1Cl	-1%	1%	i	-4%	7%	0
CCc1ccc(NC(=O)c2cnn(-c3c(C)cccc3C)c2C2CCNCC2)cc1	0%	·	·	·	·	·
COc1cc(/C=C/C(=O)c2ccc([N+](=O)[O-])o2)ccc1O	·	1%	i	·	?	1
COc1ccc(-c2cc(C(=O)NCc3ccc(Cl)cc3)no2)cc1OC	-8%	0%	-92%*	4%	·	-6
NC(=O)C1CCN(c2nc(-c3ccccc3)cs2)CC1	·	-3%	·	·	·	·
CCCC12CN3CC(C)(CN(C1)C31C(=O)Nc3ccc(C)cc31)C2=O (stereo not given)	1%	0%	i	18%	8%	0
COc1cc2c(c(OC)c1OC)-c1ccc(N(C)CC(OC)OC)c(=O)cc1[C@@H](NC(C)=O)CC2	·	1%	i	?	-17%	0
Cc1ccc(C)n1-c1ccc(C(=O)N2CCOCC2)cc1	-1%	-1%	-106%*	-2%	·	1
O=C(NCC(=O)N1CCN(Cc2c(F)cccc2Cl)CC1)c1cccs1	·	·	i	·	·	2
Cc1ccc(NC(=O)COC(=O)c2ccc(NC(=O)CC#N)cc2)cc1S(=O)(=O)N1CCOCC1	·	32µM*	i	·	0%	-1
CC12CCC(C(=O)NCCN3CCCCC3)(CC1=O)C2(C)C (stereo not given)	-3%	2%	-114%*	-2%	1%	0
Cc1ccccc1OCC(=O)Nc1cccc(S(=O)(=O)NC2=NCCCCC2)c1	·	-8%	i	·	-3%	1
CCOc1ccccc1NC(=O)COc1cccnc1[N+](=O)[O-]	·	1%	i	·	-3%	-1
O=C(O)c1sccc1S(=O)(=O)N1CCN(c2ccc(C(F)(F)F)cn2)CC1	1%	-2%	i	0%	3%	1
Fc1ccccc1-c1ccc(/C=N/Nc2nc3ccccc3[nH]2)o1	?	-4%	i	·	4µM*	0
C=CCn1c(SCC(=O)N2CCOCC2)nnc1C(C)NC(=O)c1ccccc1 (stereo not given)	·	2%	i	-6%	-2%	-47*
CC1(C(=O)NS(=O)(=O)c2ccc(C#N)cc2)CCN1C(=O)Cc1cccc2ccccc12 (stereo not given)	·	·	i	·	·	1
CCOc1ccc(NS(=O)(=O)c2cccs2)cc1S(=O)(=O)N1CCCC1	·	·	i	·	·	0
O=c1cc(-c2ccccc2)[nH]c2ccc(Cl)cc12	8%[96.6 µM]	·	·	·	·	·
COc1cc(OC)cc(C(=O)Nc2nc(-c3nnn(-c4ccc(F)c(Cl)c4)c3C)ns2)c1	-3%	·	·	·	·	·
CCCNC(=O)CCc1cc(C(C)(C)C)c(O)c(C(C)(C)C)c1	0%	-2%	i	-1%	11µM*	-3
SMILES	Epigenetic reg	Mm-Cpn inhibitor	Akt phos inh	MBNL1-CUG inh	uPA generation	CCT modulator
O=C(CNC(=O)c1ccco1)N=Nc1c(O)n(CCc2ccccc2)c2ccccc12	-2%	-1%	i	?	1.1µM*	-2
COc1ccccc1NC(=O)c1sc2nc(C)c(C(=O)Nc3ccc(C)cc3C)c(-c3ccco3)c2c1N	8.9µM*	·	·	·	·	·
COc1ccc(OC)c2c(N3CCN(C)CC3)cc(C(F)(F)F)nc12	-1%	-2%	i	32%	2%	1
CN(C)S(=O)(=O)c1ccc(C(=O)Nc2nnc(-c3ccc4c(c3)CCCC4)o2)cc1	-1%	-2%	i	-5%	4.5µM*	-4
COC1=CC(=O)c2ccccc2C1=O	·	0%	i	·	5µM*	1
O=C(CCc1ccccc1)NCC(c1ccco1)N1CCc2ccccc21 (stereo not given)	·	2%	i	·	3.2µM*	0
COc1ccc(OC)c(NC(=O)COC(=O)CCc2nc3ccccc3c(=O)[nH]2)c1	·	-2%	i	·	-1%	-3
O=C(NCc1cccc(Cl)c1)c1cnccn1	2%	1%	-86%*	-6%	·	-5
CC1CCc2c(sc(NC(=O)/C=C/c3cccs3)c2C(=O)O)C1 (stereo not given)	·	-3%	i	23%	10µM*	2
Cc1ccc(C(=O)O)cc1NC(=O)C1=CSCCO1	·	-1%	·	-6%	1%	-63*
CCCCOC(=O)Nc1ccc(S(=O)(=O)Nc2onc(C)c2C)cc1	·	1%	i	0%	-4%	-1
O=C(N/N=C/c1ccc(O)cc1)c1csc2ccccc12	-1%	2%	-107%*	22%	-11%	-1
CCC(NS(=O)(=O)c1cn(C)nc1C)c1ccccc1 (stereo not given)	0%	3%	i	-2%	3%	-31*
CCN(CC(=O)Nc1c(C(=O)OC)[nH]c2ccc(C)cc12)c1ccc2c(c1)OCO2	-3%	-14%	i	2%	4%	-1
Cc1ccc(Oc2nc3c(C)cccn3c(=O)c2/C=C(\C#N)C(N)=O)cc1	-1%	0%	i	13%	-3%	2
CCOC(=O)c1c(N)sc(C(=O)Nc2ccccc2)c1C	2%	-1%	i	-2%	7.9µM*	0
COc1ccc([C@H]2CC(=O)C=C(c3cc(C)ccc3OC)C2)cc1	·	-1%	i	·	10µM*	-10
COc1ccc(-c2cnnc(N/N=C/c3ccc(O)c(OC)c3)n2)cc1	-1%	-1%	i	?	-15%	-1
CCNC(=O)CSc1nnc(C2CC2)n1-c1ccccc1	-1%	-1%	i	-4%	6%	-2
COc1ccc(-c2ccc3c(c2)S(=O)(=O)c2cccc(C(=O)O)c2C3=O)cc1OC	·	2%	i	·	14%	-2
